For assay [1], the target named is Mitogen-activated protein kinase kinase kinase 9 (Homo sapiens) (UniProt P80192). The following applies: at 1 µM.
The target of assay [2] is Ribosomal protein S6 kinase alpha-4 (Homo sapiens) (UniProt O75676). The following applies: at 10 µM.
Assay [3] addresses T1, Dual specificity mitogen-activated protein kinase kinase 6 (Homo sapiens) (UniProt P52564).
T1 sequence (whole entry): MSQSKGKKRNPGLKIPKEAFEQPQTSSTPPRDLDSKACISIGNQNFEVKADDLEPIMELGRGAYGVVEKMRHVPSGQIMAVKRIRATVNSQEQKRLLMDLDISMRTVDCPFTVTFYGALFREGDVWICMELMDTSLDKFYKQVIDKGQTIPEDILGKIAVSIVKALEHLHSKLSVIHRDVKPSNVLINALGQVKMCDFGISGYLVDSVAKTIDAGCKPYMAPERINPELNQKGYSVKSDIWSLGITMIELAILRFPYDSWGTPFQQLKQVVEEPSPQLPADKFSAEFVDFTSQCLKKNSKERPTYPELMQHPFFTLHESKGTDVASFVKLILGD
The following applies: at 1 µM.

Assay [4] addresses T1, Dual specificity mitogen-activated protein kinase kinase 6 (Homo sapiens). The following applies: at 10 µM.
In assay [5] the target is Myosin light chain kinase, smooth muscle (Homo sapiens) (UniProt Q15746). The following applies: at 1 µM.
Sequence of Myosin light chain kinase, smooth muscle (Homo sapiens) (Q15746 whole entry): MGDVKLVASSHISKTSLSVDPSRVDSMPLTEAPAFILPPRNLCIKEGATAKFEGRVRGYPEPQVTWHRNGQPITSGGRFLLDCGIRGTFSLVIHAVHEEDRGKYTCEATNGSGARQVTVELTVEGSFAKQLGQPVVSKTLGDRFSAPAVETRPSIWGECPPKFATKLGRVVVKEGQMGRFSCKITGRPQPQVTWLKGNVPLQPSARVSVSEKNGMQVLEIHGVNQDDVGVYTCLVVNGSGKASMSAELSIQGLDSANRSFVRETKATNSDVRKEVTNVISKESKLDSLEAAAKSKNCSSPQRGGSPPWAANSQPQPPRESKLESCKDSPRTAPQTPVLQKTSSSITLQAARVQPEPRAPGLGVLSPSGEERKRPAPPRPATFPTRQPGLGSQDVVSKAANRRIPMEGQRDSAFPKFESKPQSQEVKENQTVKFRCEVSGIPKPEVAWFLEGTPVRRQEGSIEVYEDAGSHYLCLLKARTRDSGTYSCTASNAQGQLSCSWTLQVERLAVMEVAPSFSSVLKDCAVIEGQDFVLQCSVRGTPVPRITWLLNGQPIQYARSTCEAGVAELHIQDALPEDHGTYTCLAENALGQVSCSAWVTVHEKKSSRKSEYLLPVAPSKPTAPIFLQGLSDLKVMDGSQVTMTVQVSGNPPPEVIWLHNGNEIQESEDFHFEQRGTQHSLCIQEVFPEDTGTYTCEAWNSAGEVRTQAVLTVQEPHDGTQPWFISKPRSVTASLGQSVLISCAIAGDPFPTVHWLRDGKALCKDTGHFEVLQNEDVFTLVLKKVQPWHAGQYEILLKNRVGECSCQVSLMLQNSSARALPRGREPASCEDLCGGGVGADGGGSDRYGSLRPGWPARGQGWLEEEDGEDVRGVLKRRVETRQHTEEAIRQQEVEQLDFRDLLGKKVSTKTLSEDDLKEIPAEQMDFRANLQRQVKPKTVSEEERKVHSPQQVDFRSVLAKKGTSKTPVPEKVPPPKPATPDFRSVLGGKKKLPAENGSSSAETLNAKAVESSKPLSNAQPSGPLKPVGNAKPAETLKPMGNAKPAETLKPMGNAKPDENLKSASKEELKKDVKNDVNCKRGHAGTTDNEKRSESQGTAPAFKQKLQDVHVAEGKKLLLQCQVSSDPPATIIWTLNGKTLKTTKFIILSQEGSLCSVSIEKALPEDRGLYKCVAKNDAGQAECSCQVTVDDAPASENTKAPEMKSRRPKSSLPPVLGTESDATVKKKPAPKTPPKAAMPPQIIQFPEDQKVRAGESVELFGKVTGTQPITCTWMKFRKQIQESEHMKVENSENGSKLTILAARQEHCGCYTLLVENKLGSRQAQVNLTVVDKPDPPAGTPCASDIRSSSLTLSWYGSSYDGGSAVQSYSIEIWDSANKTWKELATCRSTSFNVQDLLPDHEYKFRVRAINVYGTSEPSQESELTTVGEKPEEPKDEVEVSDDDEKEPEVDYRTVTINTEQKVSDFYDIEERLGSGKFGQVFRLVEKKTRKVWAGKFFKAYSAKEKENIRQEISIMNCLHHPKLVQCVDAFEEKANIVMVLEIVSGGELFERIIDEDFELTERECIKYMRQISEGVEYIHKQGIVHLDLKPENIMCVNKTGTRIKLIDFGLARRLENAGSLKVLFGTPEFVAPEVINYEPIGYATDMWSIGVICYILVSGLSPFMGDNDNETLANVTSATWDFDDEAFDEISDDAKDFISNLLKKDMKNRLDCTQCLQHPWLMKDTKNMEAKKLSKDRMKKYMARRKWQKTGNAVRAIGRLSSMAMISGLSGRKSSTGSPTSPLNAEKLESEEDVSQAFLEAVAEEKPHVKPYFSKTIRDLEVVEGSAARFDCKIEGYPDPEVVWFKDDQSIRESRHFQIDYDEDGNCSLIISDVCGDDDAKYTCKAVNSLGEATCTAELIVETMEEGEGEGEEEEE
In assay [6] the target is Mitogen-activated protein kinase kinase kinase 9 (Homo sapiens) (UniProt P80192). Conditions: at 10 µM.
In assay [7] the target is Serine/threonine-protein kinase MRCK alpha (Homo sapiens) (UniProt Q5VT25). Conditions: at 10 µM.
The target in assay [8] is T2, Dual specificity mitogen-activated protein kinase kinase 7 (Homo sapiens) (UniProt O14733).
T2 sequence (whole entry): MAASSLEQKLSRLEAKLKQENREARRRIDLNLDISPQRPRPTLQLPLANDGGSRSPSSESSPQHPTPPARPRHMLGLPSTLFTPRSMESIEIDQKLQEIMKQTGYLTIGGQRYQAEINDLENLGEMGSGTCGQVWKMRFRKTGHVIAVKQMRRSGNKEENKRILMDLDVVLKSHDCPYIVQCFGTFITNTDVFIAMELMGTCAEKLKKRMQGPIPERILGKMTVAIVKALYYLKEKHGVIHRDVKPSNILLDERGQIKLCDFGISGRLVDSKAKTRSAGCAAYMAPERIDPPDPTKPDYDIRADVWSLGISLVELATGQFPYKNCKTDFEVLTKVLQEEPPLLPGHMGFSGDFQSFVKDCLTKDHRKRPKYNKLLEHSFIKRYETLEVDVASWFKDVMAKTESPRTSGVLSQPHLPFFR
Conditions: at 1 µM.

For assay [9], the target named is T2, Dual specificity mitogen-activated protein kinase kinase 7 (Homo sapiens). Conditions: at 10 µM.
Assay [10] deals with Myosin light chain kinase, smooth muscle (Homo sapiens) (UniProt Q15746). The following applies: at 10 µM.
The target of assay [11] is Ribosomal protein S6 kinase alpha-5 (Homo sapiens) (UniProt O75582). The following applies: at 1 µM.
For assay [12] the target is unchanged. The following applies: at 10 µM.
The target of assay [13] is SRSF protein kinase 3 (Homo sapiens) (UniProt Q9UPE1). The following applies: at 1 µM.
Sequence of SRSF protein kinase 3 (Homo sapiens) (Q9UPE1 whole entry): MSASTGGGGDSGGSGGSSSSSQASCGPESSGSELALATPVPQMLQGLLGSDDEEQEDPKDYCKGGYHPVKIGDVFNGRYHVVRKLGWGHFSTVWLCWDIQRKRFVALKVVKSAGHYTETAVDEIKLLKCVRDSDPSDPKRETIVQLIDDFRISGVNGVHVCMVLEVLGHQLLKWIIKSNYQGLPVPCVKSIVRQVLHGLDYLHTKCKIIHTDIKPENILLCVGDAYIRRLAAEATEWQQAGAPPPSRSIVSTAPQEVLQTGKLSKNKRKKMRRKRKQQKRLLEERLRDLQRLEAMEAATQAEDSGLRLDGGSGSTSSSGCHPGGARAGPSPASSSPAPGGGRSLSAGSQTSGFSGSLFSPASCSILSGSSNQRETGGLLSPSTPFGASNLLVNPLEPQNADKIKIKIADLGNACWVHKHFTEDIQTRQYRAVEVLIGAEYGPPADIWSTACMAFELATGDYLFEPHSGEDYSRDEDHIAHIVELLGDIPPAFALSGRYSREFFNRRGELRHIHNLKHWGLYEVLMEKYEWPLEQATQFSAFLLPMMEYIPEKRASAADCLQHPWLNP
Assay [14] has the same target. The following applies: at 10 µM.
The target of assay [15] is T3, Serine/threonine-protein kinase 4 (Homo sapiens) (UniProt Q13043).
T3 sequence (whole entry): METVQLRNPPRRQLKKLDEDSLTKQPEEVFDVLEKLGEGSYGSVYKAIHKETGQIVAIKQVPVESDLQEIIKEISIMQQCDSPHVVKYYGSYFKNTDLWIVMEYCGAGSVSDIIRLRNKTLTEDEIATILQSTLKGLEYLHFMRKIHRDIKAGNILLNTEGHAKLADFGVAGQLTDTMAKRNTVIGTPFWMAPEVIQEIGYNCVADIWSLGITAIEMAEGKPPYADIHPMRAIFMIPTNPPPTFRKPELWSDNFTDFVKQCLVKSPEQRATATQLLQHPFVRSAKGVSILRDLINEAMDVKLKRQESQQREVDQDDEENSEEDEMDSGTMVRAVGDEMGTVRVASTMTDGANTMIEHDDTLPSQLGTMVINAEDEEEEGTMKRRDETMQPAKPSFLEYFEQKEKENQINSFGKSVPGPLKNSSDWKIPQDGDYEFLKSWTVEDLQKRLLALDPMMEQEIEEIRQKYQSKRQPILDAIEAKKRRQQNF
Conditions: at 1 µM.

Assay [16] addresses T3, Serine/threonine-protein kinase 4 (Homo sapiens). Conditions: at 10 µM.
The target of assay [17] is Serine/threonine-protein kinase MRCK alpha (Homo sapiens) (UniProt Q5VT25). Conditions: at 1 µM.
The target in assay [18] is Serine/threonine-protein kinase MRCK beta (Homo sapiens) (UniProt Q9Y5S2). Conditions: at 1 µM.
Sequence of Serine/threonine-protein kinase MRCK beta (Homo sapiens) (Q9Y5S2 whole entry): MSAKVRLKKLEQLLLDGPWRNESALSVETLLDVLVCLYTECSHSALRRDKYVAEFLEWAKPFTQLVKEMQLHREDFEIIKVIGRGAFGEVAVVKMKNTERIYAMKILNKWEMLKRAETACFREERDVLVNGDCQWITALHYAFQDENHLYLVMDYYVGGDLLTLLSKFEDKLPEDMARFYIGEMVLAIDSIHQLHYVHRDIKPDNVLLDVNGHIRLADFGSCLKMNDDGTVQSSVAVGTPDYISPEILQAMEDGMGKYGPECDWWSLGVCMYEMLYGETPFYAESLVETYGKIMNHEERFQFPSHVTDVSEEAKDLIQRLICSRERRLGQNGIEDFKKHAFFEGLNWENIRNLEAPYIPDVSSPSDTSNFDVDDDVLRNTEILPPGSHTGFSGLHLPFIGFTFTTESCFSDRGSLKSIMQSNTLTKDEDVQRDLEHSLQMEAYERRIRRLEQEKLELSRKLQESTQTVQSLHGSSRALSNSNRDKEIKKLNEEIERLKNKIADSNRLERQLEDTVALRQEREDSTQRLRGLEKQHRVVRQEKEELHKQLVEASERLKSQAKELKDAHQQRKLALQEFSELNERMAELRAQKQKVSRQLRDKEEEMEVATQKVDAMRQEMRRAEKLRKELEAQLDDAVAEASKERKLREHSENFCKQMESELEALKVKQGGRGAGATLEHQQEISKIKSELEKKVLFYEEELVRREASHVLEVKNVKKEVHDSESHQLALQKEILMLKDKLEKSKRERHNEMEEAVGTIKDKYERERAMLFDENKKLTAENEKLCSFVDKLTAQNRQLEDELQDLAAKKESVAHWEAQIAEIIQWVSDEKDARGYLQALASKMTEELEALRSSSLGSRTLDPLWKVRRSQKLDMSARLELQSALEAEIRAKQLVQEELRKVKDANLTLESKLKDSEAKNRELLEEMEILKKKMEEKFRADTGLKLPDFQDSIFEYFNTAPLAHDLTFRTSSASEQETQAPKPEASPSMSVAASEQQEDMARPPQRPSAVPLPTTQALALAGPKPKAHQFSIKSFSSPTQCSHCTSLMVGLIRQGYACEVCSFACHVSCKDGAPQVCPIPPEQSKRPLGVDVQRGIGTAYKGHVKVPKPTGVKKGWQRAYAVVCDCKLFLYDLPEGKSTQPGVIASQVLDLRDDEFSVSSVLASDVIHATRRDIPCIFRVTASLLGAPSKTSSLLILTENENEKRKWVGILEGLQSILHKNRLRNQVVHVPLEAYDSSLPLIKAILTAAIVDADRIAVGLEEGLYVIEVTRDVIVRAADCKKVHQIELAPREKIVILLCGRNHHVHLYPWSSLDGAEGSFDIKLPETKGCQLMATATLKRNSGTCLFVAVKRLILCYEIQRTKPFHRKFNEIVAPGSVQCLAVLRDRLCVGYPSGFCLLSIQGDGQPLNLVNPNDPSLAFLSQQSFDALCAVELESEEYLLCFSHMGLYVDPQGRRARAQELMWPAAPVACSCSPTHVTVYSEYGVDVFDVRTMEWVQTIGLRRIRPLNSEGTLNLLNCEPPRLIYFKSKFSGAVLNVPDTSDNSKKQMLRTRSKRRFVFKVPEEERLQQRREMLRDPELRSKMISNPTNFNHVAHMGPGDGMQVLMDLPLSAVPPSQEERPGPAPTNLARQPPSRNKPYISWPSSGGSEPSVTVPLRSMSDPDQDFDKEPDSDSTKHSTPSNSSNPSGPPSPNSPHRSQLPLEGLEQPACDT
The target is the same in assay [19]. The following applies: at 10 µM.
Assay [20] addresses Ribosomal protein S6 kinase alpha-4 (Homo sapiens) (UniProt O75676). Conditions: at 1 µM.

Sequence of Ribosomal protein S6 kinase alpha-4 (Homo sapiens) (O75676 whole entry, looked up): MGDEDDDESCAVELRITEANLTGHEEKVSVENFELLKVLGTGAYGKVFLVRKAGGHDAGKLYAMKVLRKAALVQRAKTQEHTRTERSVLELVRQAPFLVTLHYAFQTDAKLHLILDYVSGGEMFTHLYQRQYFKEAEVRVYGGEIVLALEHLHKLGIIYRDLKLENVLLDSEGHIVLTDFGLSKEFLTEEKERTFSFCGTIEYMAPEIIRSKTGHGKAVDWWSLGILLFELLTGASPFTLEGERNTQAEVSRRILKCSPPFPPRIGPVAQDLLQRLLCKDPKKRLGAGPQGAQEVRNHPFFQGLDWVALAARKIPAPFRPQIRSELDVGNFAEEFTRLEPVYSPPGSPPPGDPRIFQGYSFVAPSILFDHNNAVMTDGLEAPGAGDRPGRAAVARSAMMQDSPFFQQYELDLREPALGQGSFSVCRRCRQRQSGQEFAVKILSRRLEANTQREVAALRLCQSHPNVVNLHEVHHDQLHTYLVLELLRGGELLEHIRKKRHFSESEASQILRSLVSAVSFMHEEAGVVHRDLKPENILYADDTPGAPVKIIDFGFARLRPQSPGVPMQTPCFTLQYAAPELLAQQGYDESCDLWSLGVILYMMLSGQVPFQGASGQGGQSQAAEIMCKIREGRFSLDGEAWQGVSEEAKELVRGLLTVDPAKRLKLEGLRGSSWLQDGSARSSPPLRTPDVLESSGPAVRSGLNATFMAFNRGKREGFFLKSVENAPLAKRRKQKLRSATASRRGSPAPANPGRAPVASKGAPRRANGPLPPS

Turning to `O=C(Nc1ccc(Cl)cc1)c1ccccc1NCc1ccncc1`, the residual activity in assay [1] is 99%; in [2], 101%.

On to `NC(=O)c1cccc(-c2cc(Nc3ccc(OC(F)(F)F)cc3)ncn2)c1`, for which the residual activity in assay [3] amounted to 144%; in assay [4], 95%; in assay [5] it was 88%; in assay [1], 95%; in assay [6] it was 87%; in assay [7], 145%.

Consider `CN(C)S(=O)(=O)c1ccc2c(c1)/C(=C/c1cc3c([nH]1)CCCC3)C(=O)N2`, for which the residual activity amounted to 91% in assay [3]; 82% in assay [8]; 95% in [9]; 88% in [10]; 84% in [1]; 64% in [6]. Further, the residual activity in [11] stood at 115%; in assay [12], 125%; in assay [2], 94%; in assay [13], 98%; in assay [14] it was 77%; in [15], 23%. The residual activity in assay [16] was 2%.

On to `CCCC(=O)Oc1ccc2[nH]c(C(=O)c3cc4ccccc4[nH]3)cc2c1`, for which the residual activity in assay [3] stood at 99%; in assay [8] it was 104%; in assay [9], 81%; in assay [5] it was 90%; in assay [10], 97%; in assay [1] it was 80%. The residual activity in assay [6] stood at 88%; in [17] it was 102%; in [7], 102%; in assay [18], 92%; in assay [19], 79%; in assay [12], 103%. Besides, the residual activity in [20] worked out at 94%; in assay [2] it was 99%; in [14] it was 88%; in [15], 94%; in assay [16], 103%.

Take `COc1ccc(CNC(=O)Nc2ncc([N+](=O)[O-])s2)cc1`: the residual activity in assay [10] was 76%; in assay [17] it was 118%; in assay [7], 104%; in assay [11], 114%; in [12], 129%; in assay [15] it was 108%. Besides, in [16], the residual activity was determined as 105%.

With `CCOc1nc(NC(=O)Cc2cc(OC)ccc2OC)cc(N)c1C#N`, the residual activity worked out at 62% in [4]; 11% in assay [8]; 4% in assay [9]; 78% in assay [10]; 80% in assay [15].

As to `COc1cc2c(cc1OC)-c1n[nH]c(Nc3cccc(F)c3)c1C2`, the residual activity in assay [8] is 109%; in [9], 131%; in assay [5], 73%; in assay [10], 60%; in [17], 116%; in assay [7] it was 129%. The residual activity amounted to 100% in [19]; 114% in assay [13]; 66% in assay [14]; 83% in assay [15]; 73% in [16].

`Nc1nccc(-c2c(-c3ccc(F)cc3)ncn2C2CCNCC2)n1`: the residual activity in assay [3] is 80%; in assay [4] it was 3%; in assay [10] it was 82%; in [6], 48%.

Consider `COc1ccc2c(c1)c(C1=C(c3c[nH]c4ccccc34)C(=O)NC1=O)cn2CCCN(C)C`, for which the residual activity in assay [3] worked out at 110%; in [9], 104%; in assay [5] it was 51%; in [10], 15%; in [1] it was 63%; in [6], 15%. Also, the residual activity in assay [17] was 74%; in [7], 80%; in assay [18], 80%; in [19], 41%; in assay [11] it was 37%; in [12], 4%. Besides, the residual activity was determined as 39% in assay [20]; 5% in assay [2]; 52% in assay [14]; 64% in assay [15]; 25% in assay [16].

Turning to `O=C1NC(=O)C(c2cn(CCCn3ccnc3)c3ccccc23)=C1Nc1ccccc1`, the residual activity in assay [8] is 102%; in assay [9] it was 121%; in [5], 53%; in [10], 23%; in assay [1], 16%; in [6], 5%. For the same compound, the residual activity in assay [19] stood at 41%; in assay [11] it was 39%; in assay [12], 6%; in assay [20], 22%; in assay [2] it was 4%; in assay [13], 100%. For the same compound, the values for the residual activity in assay [14], in assay [15] and in [16] were 67%, 41% and 13%, respectively.

As for `Nc1nc(Nc2ccc(S(N)(=O)=O)cc2)nn1C(=O)c1c(F)cccc1F`, the residual activity in assay [8] stood at 104%; in assay [5], 78%; in assay [10], 22%; in assay [1] it was 16%; in assay [6], 1%; in assay [13], 75%. For the same compound, the residual activity stood at 33% in assay [14], 25% in [15] and 2% in assay [16].

Turning to `CCCCc1c(-c2ccc(O)cc2)[nH]c2nccnc12`, the residual activity in [3] is 87%; in assay [4], 73%; in [5], 100%; in [10], 83%; in assay [1], 16%; in [6], 15%. Moreover, the residual activity in assay [20] was 90%; in assay [2] it was 85%; in [15] it was 61%; in [16], 42%.

For `Oc1cccc(-c2nc(N3CCOCC3)c3oc4ncccc4c3n2)c1`, the residual activity in assay [3] came to 91%; in [5] it was 71%; in assay [10], 72%; in assay [1] it was 90%; in assay [6] it was 99%; in [17], 97%. In addition, the residual activity in [7] was found to be 91%; in [18] it was 91%; in assay [19], 85%; in [11], 130%; in assay [12] it was 90%; in assay [14], 92%. The residual activity in [15] and in [16] was 97% in each case.

Regarding `O=S(=O)(c1cccc2cnccc12)N1CCCNCC1`, the residual activity amounted to 81% in assay [4]; 85% in [8]; 84% in assay [6]; 41% in [12]; 58% in assay [20]; 21% in assay [2].

Consider `COc1cc2ncnc(Nc3cccc(Cl)c3)c2cc1OC`, for which the residual activity in [3] came to 47%; in assay [4] it was 26%; in assay [5], 64%; in [10] it was 28%; in assay [1], 76%; in assay [6] it was 21%. Moreover, the residual activity was determined as 107% in assay [17]; 111% in assay [7]; 102% in [18]; 104% in [19]; 103% in [11]; 102% in [12]. Moreover, the figures for the residual activity in assay [13], in assay [14] and in [16] were 104%, 22% and 74%, respectively.

As to `COc1ccc(Cl)cc1NC(=O)Nc1cc(C)nc2ccccc12`, the residual activity in assay [8] is 87%; in assay [9], 99%; in assay [5], 83%; in assay [10], 71%; in [1] it was 91%; in assay [6] it was 100%. For the same compound, the residual activity in [18] is 87%; in assay [19], 76%; in assay [2] it was 95%; in assay [15], 93%; in assay [16], 79%.

Source of the values: ChEMBL document CHEMBL2218924, “A broad activity screen in support of a chemogenomic map for kinase signalling research and drug discovery” (Biochem J, 2013).
